Bioassay records (PubChem)
tim10-1 inh – growth inhibitors of tim10-1 mutant yeast; S. cerevisiae tim10-1 ts strain growth, BacTiter-Glo, 24 h; inhibition, % at 20 µM; 330,000 compounds, 2.2% hits; AID 463190;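 active = inhibition of at least 40%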;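 note: mutant grown at 25 °C; 0% = DMSO wells with yeast and 100% = wells holding no yeast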
NALP1 yeast inh – inhibitors of NALP1 inflammasome in yeast. S. cerevisiae NALP1/ASC/caspase-1 growth, X-gal OD620, 72 h. 280,000 compounds, 0.61% hits. inhibition, % at 10 µM. AID 2071; in the data active = inhibition mostly above about 24%, no sharp cut-off; inactive = mostly below about 32%
NLRP3 yeast inh – blocks the NALP3 inflammasome reconstituted in yeast; Yeast reconstituted NLRP3/ASC/caspase-1, beta-gal luminescence, 24 h; inhibition, % at 10 µM; 330,000 compounds, 0.39% hits;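 active = inhibition of 50% or more; inactive = inhibition below 50%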;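 note: plate controls were induced DMSO wells for no effect and uninduced yeast grown without galactose for full effect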
TIM10 inh – inhibits growth of TIM10 yeast strain. S. cerevisiae TIM10 strain growth, BacTiter-Glo luminescence, 24 h. inhibition, % at 10 µM. 330,000 compounds, 1.4% hits;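 active = inhibition of 40% or more at the single tested concentration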;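 note: wild-type TIM10 isogenic control strain grown at permissive 25 °C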
tim23-1 inh – inhibits growth of tim23-1 mutant yeast; inhibition, % at 20 µM; S. cerevisiae tim23-1 growth, BacTiter-Glo luminescence, 24 h; 330,000 compounds, 1.3% hits; AID 463212;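 active = growth inhibition of the mutant yeast at or above 50%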;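 note: temperature-sensitive mutant grown at 25 °C; plate controls were DMSO-treated mutant yeast for no effect and medium wells lacking yeast for full effect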
NALP3 yeast conf – confirmation of NALP3 inhibitors in yeast; shares compounds with NLRP3 yeast inh; inhibition, % at 10 µM; yeast expressing human NALP3, luminescence; 1,300 compounds, 81% hits; in the data active = inhibition above about 48%
Casp1 ASC ctr – active in yeast caspase-1-ASC counter-screen for NALP3 inhibitors. shares compounds with NLRP3 yeast inh. yeast expressing Caspase-1-ASC, luminescence counter screen. 1,000 compounds, 66% hits. AID 488784. inhibition, % at 10 µM
NALP3 retest – confirmation retest of NALP3 inhibitors in yeast; shares compounds with NLRP3 yeast inh; yeast expressing human NALP3, luminescence read-out; inhibition, % at 10 µM; 1,000 compounds, 53% hits
tim10-1 conf – confirmation of tim10-1 mutant yeast growth inhibitors; shares compounds with tim10-1 inh; S. cerevisiae tim10-1 ts strain growth, BacTiter-Glo, 24 h; inhibition, % at 20 µM; 7,400 compounds, 56% hits; AID 463213;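 active = inhibition of yeast growth at or above a set limit in either of two repeat tests at 20 µM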;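 note: tim10-1 mutant grown at permissive 25 °C to find synthetic lethal compounds; 0% = DMSO yeast wells and 100% = medium wells without yeast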
TIM10 conf – confirmation of TIM10 yeast growth inhibitors | inhibition, % at 10 µM | S. cerevisiae tim10 strain growth, BacTiter-Glo luminescence, 24 h | 4,600 compounds, 63% hits | shares compounds with TIM10 inh;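 active = inhibition of yeast growth at or above a set limit in either of two replicates at 10 µM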;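 note: this counterscreen used the strain with wild-type TIM10; 0% = yeast with DMSO and 100% = medium wells lacking yeast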
tim23-1 conf – tim23-1 yeast growth inhibition, confirmed | shares compounds with tim23-1 inh | 4,400 compounds, 83% hits | inhibition, % at 20 µM | S. cerevisiae tim23-1 growth, BacTiter-Glo luminescence, 24 h;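 active = inhibition above about 39% in either of two replicate wells at 20 µM, limit read from the data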;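 note: temperature-sensitive tim23-1 mutant grown at 25 °C; 0% = DMSO wells with yeast and 100% = medium wells without yeast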
The depositor's hits bear a star; . = not tested or not shown. Sampled rows, rich in hits. Any-hit rate of the full collection: about 4%. Cut-off read from the data, not from the text of the source, unless noted: active = inhibition above about 50%; inactive = the rest.

SMILES | tim10-1 inh | NALP1 yeast inh | NLRP3 yeast inh | TIM10 inh | tim23-1 inh | NALP3 yeast conf | tim10-1 conf | others
c1ccc2sc(NC3=NCCN3)nc2c1 | 28.5 | 103.9* | 96.7* | 7.5 | 23.7 | 94.9* | . | Casp1 ASC ctr=99.3*;NALP3 retest=98.2*
C[C@]12CCC(=O)C=C1C=C[C@@H]1[C@@H]2CC[C@@]2(C)[C@H]1CC[C@@]2(O)CCC(=O)O | 18.4 | . | 9.3 | 5.8 | -12.1 | . | .
O=C(COc1ccc2ccccc2c1)N1CCN(Cc2c[nH]c3ccccc23)CC1 | 50.0* | 39.9 | -6.5 | 31.3 | 11.9 | . | 30.4
O=c1c2ccccc2nc(-c2ccccc2)n1-c1ccccc1 | 22.9 | 5.4 | 6.5 | 22.1 | 26.9 | . | .
CN1/C(=C\C=C\C2=[N+](C)c3ccc4ccccc4c3C2(C)C)C(C)(C)c2ccccc21 | 76.7* | 56.9* | 53.5* | 74.2* | 85.5* | 52.8* | 56.5* | TIM10 conf=80.3*;tim23-1 conf=79.2*
CC(=O)C1CCC2C3CCC4CC(O)CCC4(C)C3CCC12C (stereo not drawn) | 34.4 | . | 59.2* | 11.4 | 55.6* | 69.3* | . | Casp1 ASC ctr=60.1*;NALP3 retest=58.4*;tim23-1 conf=49.1*
Oc1c(Br)c(Br)c(Br)c(Br)c1Br | 51.8* | . | 66.0* | 49.2* | 65.7* | 70.8* | 65.2* | Casp1 ASC ctr=73.8*;NALP3 retest=90.7*;TIM10 conf=43.5*;tim23-1 conf=58.5*
C[C@]12CCC3C(C[C@@H](O)[C@H]4C[C@@H](O)CC[C@]34C)C1CC[C@@H]2O (stereo partly drawn) | -7.6 | . | 28.8 | 0.0 | 0.1 | . | .
O=C1c2ccccc2C(=O)N1Cc1nc2ccccc2c(=O)n1-c1ccc(Br)cn1 | 58.8* | 37.6 | 61.4* | 56.6* | 68.8* | 73.7* | 55.2* | Casp1 ASC ctr=35.4;NALP3 retest=34.5;TIM10 conf=59.2*;tim23-1 conf=58.2*
C[C@]12CCC(=O)C=C1C=CC1C2CC[C@]2(C)C(=O)CCC12 (stereo partly drawn) | -2.1 | . | 50.0* | 9.2 | 3.1 | 57.2* | .
C[C@@H]1CC2C3CC=C4C[C@@H](O)CC[C@]4(C)C3CC[C@]2(C)[C@H]1O (stereo partly drawn) | 15.8 | . | 56.5* | 18.9 | 26.8 | 40.4 | .
CC(C)(O)C(=O)Nc1ccc([N+](=O)[O-])c(C(F)(F)F)c1 | 13.3 | . | 2.8 | 6.7 | 15.5 | . | .
O=c1c2ccccc2[se]n1-c1ccccc1 | 55.2* | 14.9 | -7.0 | 16.3 | 5.0 | . | 89.6*
Cc1nn(CCC#N)c2c1P(=S)(N1CCCC1)OC(c1ccc(F)cc1)=N2 (stereo not drawn) | 43.1* | 6.5 | 5.8 | 37.2 | 43.8 | . | 32.8*
Cc1ccc(Cl)cc1N1CCN(CCN)CC1 | 8.8 | 5.4 | 58.7* | -9.7 | -2.6 | 56.9* | . | Casp1 ASC ctr=58.4*;NALP3 retest=67.0*
CN1CCN(c2ccc(Cl)cc2N)CC1 | -16.5 | 4.6 | 27.0 | -10.8 | -3.8 | . | .
Cc1ccc(-c2cc(-c3ccc(C)cc3)[n+](-c3ccc(C(=O)O)cc3)c(-c3ccc(C)cc3)c2)cc1 | 4.6 | . | 12.8 | -2.5 | 0.6 | . | .
O=C(CN1CCOCC1)Nc1ccc(Br)cc1C(=O)c1ccccc1 | 40.3* | 30.6 | 10.0 | 35.5 | 33.6 | . | 16.5
N#CCCn1cc(C(=O)Nc2ccccc2Br)c(-c2ccc([N+](=O)[O-])cc2)n1 | 7.0 | 17.2 | 16.0 | 13.3 | 4.9 | . | .
O=C1/C(=C/c2cc([N+](=O)[O-])ccc2Cl)N2CCC1CC2 | 47.8* | -9.6 | 30.6 | 24.7 | 49.1 | . | 35.3*
Cc1ccc(N2C(=O)NC(=O)/C(=C\C=C\c3ccco3)C2=O)cc1C | . | 21.0 | . | . | . | . | .
CCSP1(=S)N=C(N2CCOCC2)C(C#N)=C2CCCN21 (stereo not drawn) | -3.0 | -2.0 | 5.8 | 3.9 | 12.9 | . | .
CC(=O)[C@H]1CC[C@H]2[C@@H]3CC[C@H]4C[C@H](O)CC[C@]4(C)[C@H]3C(=O)C[C@]12C | 0.2 | 29.2 | 23.4 | -0.1 | -14.5 | . | .
COc1ccc2nc(NC3=NCCN3)sc2c1 | 27.5 | 93.1* | 94.7* | 14.4 | 33.3 | -25.1 | .
CC(=O)OCC(=O)[C@H]1CC[C@H]2[C@@H]3CC[C@H]4C[C@H](O)CC[C@]4(C)[C@H]3C(=O)C[C@]12C | 21.1 | . | 56.1* | -0.6 | 31.1 | 70.7* | . | Casp1 ASC ctr=52.7*;NALP3 retest=53.4*
SMILES | tim10-1 inh | NALP1 yeast inh | NLRP3 yeast inh | TIM10 inh | tim23-1 inh | NALP3 yeast conf | tim10-1 conf | others
CC1(C)C[C@H]2C=C(C=O)[C@]3(C=O)C[C@]3(C)[C@H]2C1 | -4.6 | 107.7* | 84.1* | 49.8* | -55.8 | 63.0* | . | TIM10 conf=61.3*
COC(=O)C1=C(c2ccc(F)cc2F)C[C@@H]2CC[C@H]1N2C(=O)NCc1ccco1 | 13.2 | . | -4.2 | -1.1 | 16.9 | . | .
CCn1nc(-c2ccccc2)nc2c(=O)n(C)c(=O)nc1-2 | 79.9* | 41.5* | 61.5* | 95.7* | 85.2* | 85.8* | 83.1* | Casp1 ASC ctr=93.9*;NALP3 retest=87.5*;TIM10 conf=97.4*;tim23-1 conf=82.7*
Cc1ccc(C[n+]2c(-c3ccc(C)cc3)cc(-c3ccc(C)cc3)cc2-c2ccc(C)cc2)cc1 | 49.9* | . | 77.6* | 57.5* | 55.7* | 75.8* | 43.2* | Casp1 ASC ctr=71.8*;NALP3 retest=75.3*;TIM10 conf=50.2*;tim23-1 conf=59.8*
COC(=O)C1=C(c2cc3ccccc3o2)C[C@@H]2CC[C@H]1N2C(=O)N1CCOCC1 | 20.9 | . | 7.3 | 9.8 | 19.8 | . | .
CC(=NCc1ccco1)c1c(O)n(-c2ccc(C)cc2)c(=O)[nH]c1=O | 17.9 | 8.5 | -2.6 | 23.5 | 10.7 | . | .
Nc1c2c(nc3sc4c(c13)CCCC4)CCCC2 | 24.3 | 16.9 | 70.8* | 47.8* | 49.2 | 81.5* | . | Casp1 ASC ctr=54.4*;NALP3 retest=57.3*;TIM10 conf=38.0*
O=C1c2ccccc2C(=O)N1Cc1nc2ccccc2c(=O)n1-c1cccnc1 | 28.1 | -10.3 | 11.6 | 12.9 | 13.9 | . | .
COc1cc2c(cc1OC)CN(c1ccc([N+](=O)[O-])c(C(F)(F)F)c1)CC2 | 59.8* | 49.3 | 50.5* | 53.8* | 40.7 | 23.2 | 55.2* | TIM10 conf=-11.6
COC(=O)C1=C(c2cccc(OC)c2OC)C[C@@H]2CC[C@H]1N2C(=O)N1CCOCC1 | 4.6 | . | 11.9 | 6.9 | 8.4 | . | .
CCN(CC)S(=O)(=O)c1cc(NC(=O)C(C)N2CC=C(c3ccccc3)CC2)ccc1C (stereo not drawn) | 40.0* | 17.8 | 4.4 | 12.1 | 16.0 | . | 2.4
O=C1/C(=C/c2cccc([N+](=O)[O-])c2)N2CCC1CC2 | 7.3 | 69.3 | 14.7 | 16.0 | 27.3 | . | .
O=C(COC(=O)Cc1ccccc1)Nc1ccc(SC(F)F)cc1 | 43.5* | . | 12.2 | 4.7 | 26.7 | . | 15.4
